Test results reported in PubChem BioAssay.
The source made the active and inactive calls.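 How the source made its calls, unless noted: active means thallium flux through the channel raised or lowered by more than 3 SD from vehicle-only wells, actives on both sides; inactive means the rest.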

How the values were obtained:
F380Y = assay: modulators of BK channel variants, profiling panel, selectivity assay, cell-based, U2OS BacMam, thallium flux, beta subunits (AID 1259406); details: at 30 µM;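 further: initial slope of Thallos dye fluorescence rise after thallium is added; log ratio against the mean of 0.3% DMSO vehicle wells on the same plate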
F380Y/beta1 = assay: as above; details: at 30 µM
F380Y/beta2Delta = assay: as above; details: at 30 µM
F380Y/beta4 = assay: as above; details: at 30 µM
[1] = target: Calcium-activated potassium channel subunit alpha-1 (Homo sapiens) + Leucine-rich repeat-containing protein 26 (Homo sapiens) (UniProt Q12791+Q2I0M4); assay: as above; details: F380Y/Slo1WT/gamma1, at 30 µM
Calcium-activated potassium channel subunit alpha-1 (Homo sapiens) + Leucine-rich repeat-containing protein 26 (Homo sapiens), sequence (Q2I0M4 whole entry, looked up, one chain of several): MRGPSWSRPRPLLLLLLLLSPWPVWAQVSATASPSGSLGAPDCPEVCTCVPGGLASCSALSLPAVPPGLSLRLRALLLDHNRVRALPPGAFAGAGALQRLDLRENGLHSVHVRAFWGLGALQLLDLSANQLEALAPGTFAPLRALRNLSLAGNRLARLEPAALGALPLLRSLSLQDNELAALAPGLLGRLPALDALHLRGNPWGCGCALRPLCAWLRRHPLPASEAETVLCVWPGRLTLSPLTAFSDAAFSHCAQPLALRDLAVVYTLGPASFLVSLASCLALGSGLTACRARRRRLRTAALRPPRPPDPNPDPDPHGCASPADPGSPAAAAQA

R275C = assay: as above; details: at 30 µM
R275C/beta1 = assay: as above; details: at 30 µM
R275C/beta2Delta = assay: as above; details: at 30 µM
R275C/beta4 = assay: as above; details: at 30 µM
R275C/Slo1WT/beta2 = assay: as above; details: at 30 µM
[2] = UWB1.289 ovarian carcinoma cell growth inhibition, synergistic combos for chromothripsis tumors, BGB or cisplatin combos (AID 1671456; in the data active means inhibition above about 80%;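 further: cells exposed to compound for four days; 0% = vehicle DMSO and 100% = killing by high DMSO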); details: UWB1.289 ovarian carcinoma cells, stronger effect = higher value
[3] = LFS_MB_2R medulloblastoma cell growth inhibition, synergistic combos for chromothripsis tumors, cisplatin combos (AID 1671457; in the data active means inhibition above about 80%;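 further: cells exposed to compound for four days before readout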); details: LFS_MB_2R medulloblastoma cells, stronger effect = higher value
[4] = MDA-MB-436 breast carcinoma cell growth inhibition, synergistic combos for chromothripsis tumors, BGB or cisplatin combos (AID 1671458; call rule not given here;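 further: cells exposed for 96 hours; 0% = vehicle DMSO and 100% = killing by high DMSO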); details: MDA-MB-436 breast carcinoma growth inhibition, drug combinations, stronger effect = higher value
[5] = UWB1.289_BRCA1 ovarian cancer growth, cell-based, BGB or cisplatin combinations (AID 1671459; in the data active means inhibition above about 80%); details: UWB1.289 BRCA1 ovarian carcinoma, drug combinations, stronger effect = higher value
[6] = human astrocyte viability loss, single and combined drugs, cytotoxicity control for chromothriptic childhood tumor combination screen, cell-based, BGB or cisplatin IC20 combos (AID 1671460; in the data active means inhibition above about 80%;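 further: cells exposed to compounds for 96 hours before viability readout; 0% = vehicle and 100% = killing control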); details: Human astrocytes, drug combinations, stronger effect = higher value
[7] = growth inhibition of BT084 medulloblastoma cells, cell-based, ICGC_MB145, cisplatin and BGB IC40 combos (AID 1671461; in the data active means inhibition above about 80%;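 further: cells exposed to drugs for 96 hours; 0% = vehicle DMSO and 100% = high DMSO full killing control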); details: drug combinations, stronger effect = higher value
[8] = growth inhibition of RCMB18 medulloblastoma cells, cell-based, cisplatin and BGB IC40 combos (AID 1671462; in the data active means inhibition above about 80%;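 further: cells exposed to compound for four days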); details: stronger effect = higher value
[9] = growth inhibition of CRL1545 osteosarcoma cells, cell-based, cisplatin and BGB IC20 combos (AID 1671464; in the data active means inhibition above about 80%;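 further: cells exposed to compound for 96 hours before readout; 0% = vehicle DMSO and 100% = high DMSO killing control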); details: stronger effect = higher value
[10] = measured here: inhibition with BGB combination, at 0.05 µM
[11] = measured here: inhibition with cisplatin combination, at 0.05 µM
[12] = measured here: combination with cisplatin, at 0.5 µM
[13] = measured here: combination with cisplatin, at 5 µM
[14] = measured here: BGB combination, at 0.5 µM
[15] = measured here: BGB combination, at 5 µM
[16] = measured here: cisplatin combination, at 0.5 µM
[17] = measured here: cisplatin combination, at 5 µM
[18] = BGB combination, concentration series, at 5 µM
[19] = cisplatin combination, concentration series, at 5 µM
[20] = measured here: combo with BGB IC20, at 0.5 µM
[21] = measured here: combo with cisplatin IC20, at 0.5 µM
[22] = cisplatin combination, at 0.5 µM
[23] = measured here: BGB IC40 combination 0.05 uM, at 0.05 µM
[24] = measured here: BGB IC40 combination, at 0.05 µM
[25] = measured here: with BGB IC20 combination, at 0.5 µM
[26] = measured here: with cisplatin IC20 combination, at 0.5 µM

O=C(NCCO[N+](=O)[O-])c1cccnc1
log fold change Tl+ flux (F380Y): 0.0612 (inactive)
log fold change Tl+ flux (F380Y/beta1): 0.00537 (inactive)
log fold change Tl+ flux (F380Y/beta2Delta): -0.00246 (inactive)
log fold change Tl+ flux (F380Y/beta4): 0.013 (inactive)
log fold change Tl+ flux [1]: 0.000443 (inactive)
log fold change Tl+ flux (R275C): -0.059 (inactive)
log fold change Tl+ flux (R275C/beta1): -0.0194 (inactive)
log fold change Tl+ flux (R275C/beta2Delta): 0.000208 (inactive)
log fold change Tl+ flux (R275C/beta4): 0.0335 (inactive)
log fold change Tl+ flux (R275C/Slo1WT/beta2): -0.00283 (inactive)

Cc1nc2ccc(CN(C)c3ccc(C(=O)N[C@@H](CCC(=O)O)C(=O)O)s3)cc2c(=O)[nH]1
inhibition ([2]; at 0.5 µM): 29.7% (inactive)
inhibition [2, 10]: -4.8%
inhibition [2, 11]: 1.64%
inhibition ([3]; at 0.5 µM): -17.1% (inactive)
inhibition [3, 12]: -12.9%
inhibition [3, 13]: -18.4%
inhibition ([4]; at 0.5 µM): 44.2% (inactive)
inhibition [4, 14]: 26.6%
inhibition [4, 15]: 17.5%
inhibition [4, 16]: 47.7%
inhibition [4, 17]: 45.6%
inhibition [5, 18]: 48.7%
inhibition ([5]; at 0.5 µM): 42.1% (inactive)
inhibition [5, 19]: 59.8%
inhibition ([6]; at 0.5 µM): -0.43% (inactive)
inhibition [6, 20]: 3.56%
inhibition [6, 21]: 0.651%
inhibition ([7]; at 0.5 µM): -1.53% (inactive)
inhibition [7, 22]: 4.81%
inhibition ([7]; cisplatin combination, at 5 µM): -0.041%
inhibition [7, 23]: -15.2%
inhibition ([7]; single agent, at 5 µM): -10.4%
inhibition ([8]; at 0.5 µM): -20.8% (inactive)
inhibition ([8]; cisplatin combo, at 5 µM): 14%
inhibition [8, 24]: -41.8%
inhibition [8, 12]: -4.37%
inhibition ([8]; single agent, at 5 µM): -40.1%
inhibition ([9]; at 0.5 µM): -1.83% (inactive)
inhibition [9, 25]: 13.9%
inhibition [9, 26]: -9.68%
inhibition ([9]; single agent, at 0.05 µM): 0.207%
inhibition ([9]; single agent, at 5 µM): 28.5%
log fold change Tl+ flux (F380Y): -0.025 (inactive)
log fold change Tl+ flux (F380Y/beta1): -0.0237 (inactive)
log fold change Tl+ flux (F380Y/beta2Delta): -0.00369 (inactive)
log fold change Tl+ flux (F380Y/beta4): 0.0379 (inactive)
log fold change Tl+ flux [1]: -0.00311 (inactive)
log fold change Tl+ flux (R275C): -0.0146 (inactive)
log fold change Tl+ flux (R275C/beta1): 0.00396 (inactive)
log fold change Tl+ flux (R275C/beta2Delta): -0.00877 (inactive)
log fold change Tl+ flux (R275C/beta4): -0.00369 (inactive)
log fold change Tl+ flux (R275C/Slo1WT/beta2): -0.0401 (inactive)

Nc1nc2c(ncn2COC(CO)CO)c(=O)[nH]1
inhibition ([2]; at 0.5 µM): 8.41% (inactive)
inhibition [2, 10]: -10.6%
inhibition [2, 11]: 1.36%
inhibition ([3]; at 0.5 µM): 1.52% (inactive)
inhibition [3, 12]: 8.4%
inhibition [3, 13]: 102%
inhibition ([4]; at 0.5 µM): -1.05% (inactive)
inhibition [4, 14]: 1.08%
inhibition [4, 15]: 38.9%
inhibition [4, 16]: -7.9%
inhibition [4, 17]: 51.5%
inhibition [5, 18]: 35.4%
inhibition ([5]; at 0.5 µM): 7.28% (inactive)
inhibition [5, 19]: 66%
inhibition ([6]; at 0.5 µM): 19.3% (inactive)
inhibition [6, 20]: 14.4%
inhibition [6, 21]: 21.1%
inhibition ([7]; at 0.5 µM): 25.1% (inactive)
inhibition [7, 22]: 43%
inhibition ([7]; cisplatin combination, at 5 µM): 103%
inhibition [7, 23]: 16.9%
inhibition ([7]; single agent, at 5 µM): 107%
inhibition ([8]; at 0.5 µM): 15.7% (inactive)
inhibition ([8]; cisplatin combo, at 5 µM): 102%
inhibition [8, 24]: 12.8%
inhibition [8, 12]: 27.1%
inhibition ([8]; single agent, at 5 µM): 88.8%
inhibition ([9]; at 0.5 µM): 44.7% (inactive)
inhibition [9, 25]: 29.8%
inhibition [9, 26]: 52.1%
inhibition ([9]; single agent, at 0.05 µM): 3.9%
inhibition ([9]; single agent, at 5 µM): 93.9%
log fold change Tl+ flux (F380Y): -0.00258 (inactive)
log fold change Tl+ flux (F380Y/beta1): 0.0388 (inactive)
log fold change Tl+ flux (F380Y/beta2Delta): 0.0461 (inactive)
log fold change Tl+ flux (F380Y/beta4): 0.0377 (inactive)
log fold change Tl+ flux [1]: -0.00437 (inactive)
log fold change Tl+ flux (R275C): 0.0708 (inactive)
log fold change Tl+ flux (R275C/beta1): -0.0192 (inactive)
log fold change Tl+ flux (R275C/beta2Delta): 0.0472 (inactive)
log fold change Tl+ flux (R275C/beta4): -0.0224 (inactive)
log fold change Tl+ flux (R275C/Slo1WT/beta2): -0.00303 (inactive)
